# Reference: publication PMC9911399, “Two distinct binding modes provide the RNA-binding protein RbFox with extraordinary sequence specificity”
# Where a chain is given by its changes, count along the chain named. Over roughly 16,000 sequences, “ka relative to ugcaugu” has its median near 0.096; the highest 2% begin near 0.35. This is one part of a sample in which the highest values are shown more often than they occur.
# T1: RBFOX1 RRM RbFoxmut (Fox-RRM*) (Homo sapiens, UniProt Q9NWB1 109-208, R118D;E147R;N151S;E152T)
# T1 sequence: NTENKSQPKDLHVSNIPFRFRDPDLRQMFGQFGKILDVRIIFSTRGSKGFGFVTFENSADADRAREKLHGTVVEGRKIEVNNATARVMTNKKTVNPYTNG
# B1: GCCAUCG (DNA:RNA)
# RNA: GGGAGACCGGAAUUCAGAUUGUCCGCCAUCGUUAAAUCCCGUCGUAGCCACCA
# DNA 1: CAATCTGAATTCCGGTCTCCC
# DNA 2: TGGTGGCTACGACGGGATT
# B2: GUCAUAC (DNA:RNA)
# RNA: B1 RNA with C26U, C30A, G31C
# DNA 1: CAATCTGAATTCCGGTCTCCC
# DNA 2: TGGTGGCTACGACGGGATT
# B3: AUUUCGA (DNA:RNA)
# RNA: GGGAGACCGGAAUUCAGAUUGUCCAUUUCGAUUAAAUCCCGUCGUAGCCACCA
# DNA 1: CAATCTGAATTCCGGTCTCCC
# DNA 2: TGGTGGCTACGACGGGATT
# B4: AAACAAG (DNA:RNA)
# RNA: B3 RNA with U26A, U27A, U28C, C29A, G30A, A31G
# DNA 1: CAATCTGAATTCCGGTCTCCC
# DNA 2: TGGTGGCTACGACGGGATT
# B5: UAAUACC (DNA:RNA)
# RNA: B3 RNA with A25U, U26A, U27A, C29A, G30C, A31C
# DNA 1: CAATCTGAATTCCGGTCTCCC
# DNA 2: TGGTGGCTACGACGGGATT
# B6: AGCUAUA (DNA:RNA)
# RNA: B3 RNA with U26G, U27C, C29A, G30U
# DNA 1: CAATCTGAATTCCGGTCTCCC
# DNA 2: TGGTGGCTACGACGGGATT
# B7: AGUGGCA (DNA:RNA)
# RNA: B3 RNA with U26G, U28G, C29G, G30C
# DNA 1: CAATCTGAATTCCGGTCTCCC
# DNA 2: TGGTGGCTACGACGGGATT
# B8: CAAAUUG (DNA:RNA)
# RNA: B1 RNA with G25C, C26A, C27A, C30U
# DNA 1: CAATCTGAATTCCGGTCTCCC
# DNA 2: TGGTGGCTACGACGGGATT
# B9: GGGUGUG (DNA:RNA)
# RNA: B1 RNA with C26G, C27G, A28U, U29G, C30U
# DNA 1: CAATCTGAATTCCGGTCTCCC
# DNA 2: TGGTGGCTACGACGGGATT
# B10: CCGGGUG (DNA:RNA)
# RNA: B1 RNA with G25C, C27G, A28G, U29G, C30U
# DNA 1: CAATCTGAATTCCGGTCTCCC
# DNA 2: TGGTGGCTACGACGGGATT
# B11: GCGGGUG (DNA:RNA)
# RNA: B1 RNA with C27G, A28G, U29G, C30U
# DNA 1: CAATCTGAATTCCGGTCTCCC
# DNA 2: TGGTGGCTACGACGGGATT
# B12: GGGGGUC (DNA:RNA)
# RNA: B1 RNA with C26G, C27G, A28G, U29G, C30U, G31C
# DNA 1: CAATCTGAATTCCGGTCTCCC
# DNA 2: TGGTGGCTACGACGGGATT
# B13: GGGUGUC (DNA:RNA)
# RNA: B3 RNA with A25G, U26G, U27G, C29G, G30U, A31C
# DNA 1: CAATCTGAATTCCGGTCTCCC
# DNA 2: TGGTGGCTACGACGGGATT
# B14: GGGGGUG (DNA:RNA)
# RNA: B1 RNA with C26G, C27G, A28G, U29G, C30U
# DNA 1: CAATCTGAATTCCGGTCTCCC
# DNA 2: TGGTGGCTACGACGGGATT
# B15: GGUCUGG (DNA:RNA)
# RNA: B1 RNA with C26G, C27U, A28C, C30G
# DNA 1: CAATCTGAATTCCGGTCTCCC
# DNA 2: TGGTGGCTACGACGGGATT
# B16: ACUUCCA (DNA:RNA)
# RNA: B3 RNA with U26C, G30C
# DNA 1: CAATCTGAATTCCGGTCTCCC
# DNA 2: TGGTGGCTACGACGGGATT
# B17: CCAGGGC (DNA:RNA)
# RNA: B3 RNA with A25C, U26C, U27A, U28G, C29G, A31C
# DNA 1: CAATCTGAATTCCGGTCTCCC
# DNA 2: TGGTGGCTACGACGGGATT
# B18: AGUUAUG (DNA:RNA)
# RNA: B3 RNA with U26G, C29A, G30U, A31G
# DNA 1: CAATCTGAATTCCGGTCTCCC
# DNA 2: TGGTGGCTACGACGGGATT
# B19: ACCUUAA (DNA:RNA)
# RNA: B3 RNA with U26C, U27C, C29U, G30A
# DNA 1: CAATCTGAATTCCGGTCTCCC
# DNA 2: TGGTGGCTACGACGGGATT
# B20: CCCGCAU (DNA:RNA)
# RNA: B1 RNA with G25C, A28G, U29C, C30A, G31U
# DNA 1: CAATCTGAATTCCGGTCTCCC
# DNA 2: TGGTGGCTACGACGGGATT
# B21: CUUCACC (DNA:RNA)
# RNA: B3 RNA with A25C, U28C, C29A, G30C, A31C
# DNA 1: CAATCTGAATTCCGGTCTCCC
# DNA 2: TGGTGGCTACGACGGGATT
# B22: CGAGUAU (DNA:RNA)
# RNA: B1 RNA with G25C, C26G, C27A, A28G, C30A, G31U
# DNA 1: CAATCTGAATTCCGGTCTCCC
# DNA 2: TGGTGGCTACGACGGGATT
# B23: CUGGUUG (DNA:RNA)
# RNA: B1 RNA with G25C, C26U, C27G, A28G, C30U
# DNA 1: CAATCTGAATTCCGGTCTCCC
# DNA 2: TGGTGGCTACGACGGGATT
# B24: UGGUUUU (DNA:RNA)
# RNA: B3 RNA with A25U, U26G, U27G, C29U, G30U, A31U
# DNA 1: CAATCTGAATTCCGGTCTCCC
# DNA 2: TGGTGGCTACGACGGGATT
# B25: CCCCUGG (DNA:RNA)
# RNA: B1 RNA with G25C, A28C, C30G
# DNA 1: CAATCTGAATTCCGGTCTCCC
# DNA 2: TGGTGGCTACGACGGGATT
# B26: UGGUUUG (DNA:RNA)
# RNA: B1 RNA with G25U, C26G, C27G, A28U, C30U
# DNA 1: CAATCTGAATTCCGGTCTCCC
# DNA 2: TGGTGGCTACGACGGGATT
# B27: UGUUUGG (DNA:RNA)
# RNA: B3 RNA with A25U, U26G, C29U, A31G
# DNA 1: CAATCTGAATTCCGGTCTCCC
# DNA 2: TGGTGGCTACGACGGGATT
# B28: UGGUUGU (DNA:RNA)
# RNA: B3 RNA with A25U, U26G, U27G, C29U, A31U
# DNA 1: CAATCTGAATTCCGGTCTCCC
# DNA 2: TGGTGGCTACGACGGGATT
# B29: UGGUUCC (DNA:RNA)
# RNA: B1 RNA with G25U, C26G, C27G, A28U, G31C
# DNA 1: CAATCTGAATTCCGGTCTCCC
# DNA 2: TGGTGGCTACGACGGGATT
# B30: GUCCUGG (DNA:RNA)
# RNA: B1 RNA with C26U, A28C, C30G
# DNA 1: CAATCTGAATTCCGGTCTCCC
# DNA 2: TGGTGGCTACGACGGGATT
# B31: UGGUUGG (DNA:RNA)
# RNA: B3 RNA with A25U, U26G, U27G, C29U, A31G
# DNA 1: CAATCTGAATTCCGGTCTCCC
# DNA 2: TGGTGGCTACGACGGGATT
# B32: UGGUUUC (DNA:RNA)
# RNA: B3 RNA with A25U, U26G, U27G, C29U, G30U, A31C
# DNA 1: CAATCTGAATTCCGGTCTCCC
# DNA 2: TGGTGGCTACGACGGGATT
# B33: UGGUGGU (DNA:RNA)
# RNA: B3 RNA with A25U, U26G, U27G, C29G, A31U
# DNA 1: CAATCTGAATTCCGGTCTCCC
# DNA 2: TGGTGGCTACGACGGGATT
# B34: UGGUUCG (DNA:RNA)
# RNA: B1 RNA with G25U, C26G, C27G, A28U
# DNA 1: CAATCTGAATTCCGGTCTCCC
# DNA 2: TGGTGGCTACGACGGGATT
# Molecular target: T1, RBFOX1 RRM RbFoxmut (Fox-RRM*)
# Assay: EMSA; HiTS-Eq, 1 nM pool, 10 min; buffer printed only for the single-RNA assays: 10 mM Tris pH 7.5, 150 mM NaCl, 3.4 mM EDTA, 0.001% NP-40, 30 C
# Conditions: tags: His6 N-terminal (pET28a); label: 5' 32P
# Procedure, shortened: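 These values rest on relative association constants, computed from read-count changes of each RNA species versus the control reaction and normalised to the cognate motif. Reads came from free RNA recovered by 8% native PAGE after purified RbFox RRM (wild type or mutant) at increasing concentrations was equilibrated for 10 min in 50 µL with 1 nM of a 5′-radiolabelled pool with 7 randomized nucleotides and DNA-annealed flanks.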
row,Binder,binding signal
1,B1,0.0927 KA relative to UGCAUGU
2,B2,0.1 KA relative to UGCAUGU
3,B3,0.114 KA relative to UGCAUGU
4,B4,0.0927 KA relative to UGCAUGU
5,B5,0.0785 KA relative to UGCAUGU
6,B6,0.14 KA relative to UGCAUGU
7,B7,0.144 KA relative to UGCAUGU
8,B8,0.117 KA relative to UGCAUGU
9,B9,0.441 KA relative to UGCAUGU
10,B10,0.163 KA relative to UGCAUGU
11,B11,0.194 KA relative to UGCAUGU
12,B12,0.201 KA relative to UGCAUGU
13,B13,0.368 KA relative to UGCAUGU
14,B14,0.289 KA relative to UGCAUGU
15,B15,0.153 KA relative to UGCAUGU
16,B16,0.0542 KA relative to UGCAUGU
17,B17,0.102 KA relative to UGCAUGU

row,Binder,binding signal
1,B18,0.28 KA relative to UGCAUGU
2,B19,0.129 KA relative to UGCAUGU
3,B20,0.0703 KA relative to UGCAUGU
4,B21,0.0684 KA relative to UGCAUGU
5,B22,0.143 KA relative to UGCAUGU
6,B23,0.458 KA relative to UGCAUGU
7,B24,0.0956 KA relative to UGCAUGU
8,B25,0.0629 KA relative to UGCAUGU
9,B26,0.874 KA relative to UGCAUGU
10,B27,0.302 KA relative to UGCAUGU
11,B28,0.396 KA relative to UGCAUGU
12,B29,0.157 KA relative to UGCAUGU
13,B30,0.075 KA relative to UGCAUGU
14,B31,0.309 KA relative to UGCAUGU
15,B32,0.183 KA relative to UGCAUGU
16,B33,0.161 KA relative to UGCAUGU
17,B34,0.492 KA relative to UGCAUGU
